Only some compounds are listed: those with a hit (about 3.6% of all), similar ones and a draw of the others.
B2AR arrestin ag: beta-arrestin recruitment by human beta2-adrenergic receptor ligands; P07550; HTLA Tango cells, beta-arrestin recruitment, luciferase luminescence, 18 h; Potency, µM (doses to about 46.1 µM), most hits filed as activators; 44,000 tested, under 10 active;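 note: potency is the fitted concentration of half-maximal effect; 0% = DMSO and full agonism = EC100 isoproterenol or metaproterenol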
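Luminescence read-out: arrestin recruitment to recombinant beta2-AR releases tTA, inducing luciferase. Cells exposed 18 hr at 37 degrees C to up to 46 microM compound; %Activity from corrected signal, concentration-response curves classified by r2, magnitude and efficacy.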
NTMT1 inh: inhibitors of human N-terminal methyltransferase NTMT1; Q9BV86; NTMT1 MTase-Glo SAH luminescence, purified enzyme; Potency, µM (series often up to 114 µM), for the others: top-dose activity change, negative = inhibition, actives largely listed as inhibitors; hit rate 2.5% among 59,000; AID 1645870;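 note: potency is the fitted concentration of half-maximal effect; plate controls were DMSO vehicle for no effect and no enzyme for full effect; nearly all actives have a fitted effect of over 65% in size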
Target sequence (Q9BV86 whole entry, looked up): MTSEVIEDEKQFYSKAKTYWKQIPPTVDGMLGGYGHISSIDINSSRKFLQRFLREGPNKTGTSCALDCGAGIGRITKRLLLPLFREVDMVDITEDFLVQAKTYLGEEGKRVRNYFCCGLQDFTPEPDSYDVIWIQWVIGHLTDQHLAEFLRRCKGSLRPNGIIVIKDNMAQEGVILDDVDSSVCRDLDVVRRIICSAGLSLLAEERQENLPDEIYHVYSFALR
GPR32 ag: activates human resolvin D1 receptor GPR32 | O75388 | CHO-K1 GPR32 beta-arrestin PathHunter luminescence, 90 min; zero percent set by DMSO-only wells | hit rate 2.5% among 48,000 | activation, % at 76.9 µM;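 active = activation of at least 60% and not above a set upper limit, about 1 call in 100 departs from these limits; inconclusive = activation of 40% to 60%, or above that upper limit; inactive = activation under 40%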; note: 0% is about no effect
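Readings come from a cell-based beta-arrestin complementation format: CHO-K1 GPR32 stable cells (2,500/well) treated 90 min with compounds, then beta-Gal substrate added for 1 h before chemiluminescence imaging.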
GALC G270D up: enhancers of human galactocerebrosidase G270D mutant activity in cells. P54803. 145M-Twi-hGALC-G270D cells (Twitcher mouse brain line with human GALC G270D), HMU-beta-Gal fluorescence, 48 h. Potency, µM (titrated, usually from 57.5 µM), most hits filed as activators. hit rate 0.1% among 45,000. AID 1159614; note: potency is the fitted concentration of half-maximal effect; 0% is about no effect; nearly all actives have a fitted effect of over 65% in size
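Fluorescence readout: HMU-β-gal cleavage by mutant GALC (0.1 mM final, citrate/phosphate pH 5.2 with 1 mg/mL taurocholate), stopped with carbonate/bicarbonate plus Triton X-100. Cells: murine Twitcher 145M-Twi expressing human G270D GALC; qHTS for activators.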
GALK inh: inhibits human galactokinase | P51570 | recombinant GALK, Kinase-Glo ATP luminescence, 1 h | Potency, µM (series often up to 57.5 µM), without a hit: top-dose activity, negative = inhibition, usual class: inhibitors | 44,000 tested, under 10 active | AID 1347072;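 note: plate controls were full GALK reaction for no effect and reaction lacking GALK for full effect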
Target sequence (P51570 whole entry, looked up): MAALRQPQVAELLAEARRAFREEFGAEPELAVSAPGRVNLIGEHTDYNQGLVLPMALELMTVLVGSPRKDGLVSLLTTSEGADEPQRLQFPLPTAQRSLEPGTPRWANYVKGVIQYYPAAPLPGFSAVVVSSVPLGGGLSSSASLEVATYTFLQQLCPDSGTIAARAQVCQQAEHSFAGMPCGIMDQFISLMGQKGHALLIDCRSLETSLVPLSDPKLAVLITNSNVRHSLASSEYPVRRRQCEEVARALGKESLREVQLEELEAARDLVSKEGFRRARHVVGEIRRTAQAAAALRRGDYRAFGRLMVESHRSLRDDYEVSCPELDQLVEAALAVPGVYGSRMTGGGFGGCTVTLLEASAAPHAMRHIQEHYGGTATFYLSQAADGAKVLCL
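Reactions with and without enzyme served as controls. GALK at 5 nM phosphorylates 100 uM galactose using 35 uM ATP (HEPES pH 8.0, Mg2+) for 1 h at RT, with luminescence read 10 min after adding Kinase-Glo Plus.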
Starred values were filed as active, the others as inactive; i = inactive; ? = inconclusive; . = not tested or not shown; ! = not confirmed by another sample; [ ] = dose if it differs, or a comment. Unless noted, calls come from the whole dose curve; as a rule, active = well fitted curve in the direction sought with a large enough effect; inconclusive = small, poorly fitted or top-dose-only effect, or another doubt; inactive = no such curve, though single readings can be large; an effect the other way counts as inactive or inconclusive.

SMILES | B2AR arrestin ag | NTMT1 inh | GPR32 ag | GALC G270D up | GALK inh
CCOc1ccc2ncc3c(-c4cccc(OC)c4)nn(-c4ccccc4)c3c2c1 | i | 89µM* | 14 | i | 0%
CONC(=O)Nc1ccc(-c2sc3c(c2CN(C)C)c(=O)n(-c2ccc(OC)nn2)c(=O)n3Cc2c(F)cccc2F)cc1 | . | -3% | . | . | .
COc1ccc(/C=C/C(=O)Nc2ccc(Cl)c(Cl)c2)cc1 | i | -8% | 68* | i | -3%
COc1ccc(-c2noc(CSc3nc(N)cc(=O)[nH]3)n2)cc1 | i | -20% | 98* | i | -2%
O=C(NC1CCN(Cc2ccccc2)CC1)c1ccc(Cn2c(=O)c3ccccc3n(Cc3ccc(Cl)cc3)c2=O)cc1 | i | 0% | 5 | i | -1%
O=C(/C=C/c1cn(CC(O)CN2CCCCCC2)c2ccccc12)c1ccccc1 (stereo not given) | i | ? | 4 | ? | 1%
Fc1ccc(-c2nc(CCCCSc3nnc(-c4cccc5ccccc45)o3)no2)cc1 | . | 4% | . | . | .
CCCCN(CCCC)c1nc(-c2ccccc2)nc2ccccc12 | i | ? | 110* | i | -3%
COc1cccc(NC(=O)CSc2nc3ccc(NC(=O)c4cccs4)cc3s2)c1 | i | 9% | 95* | i | -6%
O=C([C@H](Cc1ccc(O[S+](=O)([O-])c2cccc3cccnc23)cc1)N[S+](=O)([O-])c1cccnc1)N1CCN(c2ccccc2)CC1 | . | 6% | . | . | .
CC(=O)c1cccc(NS(=O)(=O)c2ccc3[nH]c4c(c3c2)CCCCC4)c1 | i | -11% | 32 | i | 1%
Cn1c(=O)n(C)c2cc(N3CCCC3)c(NC(=O)Nc3ccccc3)cc21 | i | ? | 39 | i | 2%
O=C(Nc1cccc(Br)c1)Nc1nc2c(s1)CCCCCC2 | i | 11% | 113* | i | 1%
COC1CC(OC2CCC3(C)C(=CCC4C3CCC3(C)C(C(C)O)CCC43O)C2)OC(C)C1OC1OC(C)C(OC2OC(COC3OC(COC4OC(CO)C(O)C(O)C4O)C(O)C(O)C3O)C(O)C(O)C2O)C(OC)C1O (stereo not given) | . | 9%[12.6 µM] | . | . | .
Cc1cccc(C(=O)N2CCc3cc(-c4nc(NC(=O)Cc5ccc6c(c5)OCO6)sc4C)ccc32)c1 | . | -12% | . | . | .
CCOc1ccccc1Nc1nc2ccccc2nc1NS(=O)(=O)c1ccc(Cl)cc1 | i | -17% | 67* | i | 0%
Cc1ccc(-n2[nH]c(C)c(N=Nc3cccc(-c4cccc(C(=O)O)c4)c3O)c2=O)cc1C | . | 35µM*! | 30 | i | .
OCc1ccccc1O | . | 37%[57.5 µM] | -21 | i | .
CCCCn1c(=N)n(CCCOc2ccc(F)cc2)c2ccccc21 | i | -14% | 76* | i | 4%
CC1CCN(c2nc3ccc(C(=O)NCc4ccccc4)cc3s2)CC1 | i | 5% | 8 | i | 7%
CCCN(CCC)C(=O)c1cc2c(=O)n3cccc(C)c3nc2s1 | i | -22% | 4 | 20µM* | 0%
CN(C(=O)c1cn2c(-c3ccc(C(F)(F)F)cc3)cnc2cn1)c1ccc(C#N)cc1 | . | -9% | . | . | .
CC1=C(C(=O)Nc2nccs2)C(c2ccccc2Br)N=C(Nc2nc3ccccc3o2)N1 (stereo not given) | . | 16% | . | . | .
C=C1CCC2C(OC(=O)C2(O)COC(C)=O)C2C(=C)C(O)CC12 (stereo not given) | . | 9%[29.8 µM] | . | . | .
O=C(CCCCCCC(=O)Nc1ccc([C@H]2O[C@@H](CSc3nc(-c4ccccc4)c(-c4ccccc4)o3)C[C@@H](c3ccc(CO)cc3)O2)cc1)NO | . | 43µM*! | . | . | .
SMILES | B2AR arrestin ag | NTMT1 inh | GPR32 ag | GALC G270D up | GALK inh
O=S(=O)(NCc1ccccc1)c1ccc2[nH]c3c(c2c1)CCCCC3 | i | -15% | 11 | i | 1%
COc1ccc2cc(OCC3(C(=O)O)CN(C(=O)c4ccc(F)cc4)C3)ccc2c1 | . | 6%[57.5 µM] | . | . | .
Cc1ccc(C(=O)NCC(c2cccs2)S(=O)(=O)c2cccs2)cc1C (stereo not given) | i | 2% | 14 | i | -2%
N#CC1=C2SCN(C3CCCCC3)CN2C(=O)CC1c1ccc(Br)cc1 (stereo not given) | i | 35µM* | 31 | i | 5%
COc1ccc(C(=O)/C=C/c2cn(CC(O)CN3CCCCCC3)c3ccccc23)cc1OC (stereo not given) | i | 45µM* | ? | i | -2%
Cc1ccc(NC(=O)c2cc(-c3cccs3)on2)cc1C | i | 27% | 24 | i | -1%
Clc1ccc(C(c2ccc(Cl)cc2)n2cc[n+](CC(OCc3ccc(Cl)cc3Cl)c3ccc(Cl)cc3Cl)c2)cc1 (stereo not given) | . | 30µM* | -3 | . | .
Cc1ccc(CNC(=O)CN(c2ccc(C)cc2)S(=O)(=O)c2c(C)nn(C)c2C)cc1 | i | 0% | -2 | i | 9%
Nc1ccc(/C=C/C(=O)NCc2cc3cc(-c4ccc(C(=O)N5CCC(F)(F)CC5)cc4)cc(-c4ccc(F)cc4)c3o2)cn1 | . | -10% | . | . | .
COc1cccc(CNC(=O)c2cc3ccc4cccnc4c3[nH]2)c1 | i | -3% | 12 | i | 0%
CCOc1ccc(CCNc2ncnc3onc(C)c23)cc1OCC | i | 9% | 64* | i | 2%
COc1ccc(Nc2ncnc3c2nc2n3CCCCC2)cc1 | i | 1% | 77* | i | -3%
CCOc1ccc(OCC)c(NC(=O)C(NS(=O)(=O)c2ccc(Br)s2)c2ccccc2)c1 (stereo not given) | i | 4% | 85* | i | 1%
COc1ccc(N2CCN(CC(O)COc3ccc(C(C)C)c(C)c3)CC2)cc1 (stereo not given) | i | ? | 104* | i | -10%
Cc1ccc(-c2ccc(=O)n(CC(=O)N(C)[C@@H](C)c3ccccc3)n2)cc1 | . | -1% | . | . | .
Cc1ccc(C(C)c2ccc(=O)n(CC(=O)NCCc3ccccc3)n2)cc1 (stereo not given) | . | 1% | . | . | .
Cc1ccc(CN(C(=O)COc2ccc(C(C)C)cc2)C2CCS(=O)(=O)C2)o1 (stereo not given) | i | -23% | 61* | i | 1%
Cc1cccc(C(=O)Nc2cc3nn(-c4ccc(C(C)C)cc4)nc3cc2C)c1 | i | 16% | 102* | i | 0%
COc1cc(NC(=O)CSc2nc(-c3ccc(C)cc3)nc3c2Cc2ccccc2O3)cc(OC)c1 | i | -2% | 8 | i | 6%
CC(C)COc1ccc(C(=O)Nc2onc3c2CCCC3)cc1 | i | -3% | 114* | i | 4%
Cc1ccc(C)c(N2CCN(C(=O)C3CCCN(S(=O)(=O)c4cccc5nsnc45)C3)CC2)c1 (stereo not given) | i | 0% | 66* | i | 2%

High-throughput results deposited in PubChem by National Center for Advancing Translational Sciences (NCATS).
